Drawing on PubChem BioAssay (Tox21), this text covers Potency and outcome for six compounds.

The nature of assay [1]: Nuclear factor erythroid 2-related factor 2/antioxidant responsive element (Nrf2/ARE) small molecule agonists: qHTS cell viability counter screen in human keratinocytes (AID 1919968; active means well fitted curve in the direction sought with a large enough effect in the repeat runs; an effect the other way counts as inactive or inconclusive; further: nearly all actives have a fitted effect of over 55% in size). The procedure, abridged:
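KeratinoSens cells (HaCaT keratinocytes stably carrying an ARE-luciferase reporter) were seeded at 1,500 cells/well and rested 5 h at 37 C/5% CO2. They were then exposed to compounds in DMSO for 23 h. Viability was read by CellTiter-Fluor fluorescence after 1 h.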

Assay [2] in a line: Nuclear factor erythroid 2-related factor 2/antioxidant responsive element (Nrf2/ARE) small molecule agonists: luciferase reporter gene qHTS assay in human keratinocytes (AID 1919969). Further: nearly all actives have a fitted effect of over 35% in size. Further: potency means the concentration at half of the fitted maximal effect.
Assay [3] has as its target Gonadotropin-releasing hormone receptor (Homo sapiens) (UniProt P30968). Briefly: Human gonadotropin-releasing hormone receptor (GnRHR) small molecule agonists, calcium flux assay in GnRHR-HEK293 cells (AID 1920063). Further: nearly all actives have a fitted effect of over 35% in size. An outline of the steps:
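HEK293 cells stably expressing human GnRHR were plated 18 h at 37 °C, loaded with calcium dye 1 h at 37 °C, then given compound in agonist mode; fluorescence (Ex/Em 480/540) read kinetically for 3 min at 1 s intervals.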

Assay [4] has as its target KiSS-1 receptor (Homo sapiens) (UniProt Q969F8). Briefly: Human kisspeptin (KISS1R) small molecule agonists, calcium flux assay in KISS1R-HEK293 cells (AID 1920064; active means well fitted curve in the direction sought with a large enough effect in the repeat runs; an effect the other way counts as inactive or inconclusive). An outline of the steps:
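HEK293 cells stably expressing human KISS1R were plated 18 h at 37 °C, loaded with calcium dye for 1 h at 37 °C, then given compound by pin tool. Fluorescence (Ex/Em 480/540) was read kinetically for 3 min.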

The nature of assay [5]: G protein-coupled receptor (GPCR) small molecule agonists, calcium flux assay: HEK293 wild type cell line counter screen (AID 1920065). The procedure, abridged:
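Cells were plated and cultured 18 h at 37 C/5% CO2, then loaded with calcium dye for 1 h at 37 C. Compounds in DMSO were pin-transferred in agonist mode, and fluorescence (Ex/Em 480/540) was read kinetically for 3 min at 1 s intervals.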

Assay [6] can be described thus: p53 small molecule agonists, cell-based qHTS assay with human liver microsomes (AID 1963577). An outline of the steps:
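Cells carrying a p53-responsive bla reporter were rested 5 h (37 C, 5% CO2) before compound transfer. Human liver microsomes plus NADPH, 0.5 mg/mL final apiece, supplied metabolism during the 16 h 37 C exposure.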

Assay [7] is described as follows: p53 small molecule agonists, cell-based qHTS assay with rat liver microsomes (AID 1963578). The procedure, abridged: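 Fluorescence from a beta-lactamase reporter under a p53 response element was measured after cells had been incubated 16 h at 37 C with test compound and rat liver microsomes plus NADPH (0.5 mg/mL final each).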
Assay [8] can be described thus: p53 small molecule agonists, cell-based qHTS assay with human liver microsomes: qHTS cell viability counter screen (AID 1963579). Further: nearly all actives have a fitted effect of over 45% in size. The procedure, abridged:
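Seed p53RE-bla cells at 4,000 per well; incubate 5 h at 37 C; add compound, human liver microsomes and NADPH; incubate 16 h at 37 C; add CellTiter-Glo; after 30 min at room temperature, read luminescence.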

Assay [9] in a line: p53 small molecule agonists, cell-based qHTS assay with rat liver microsomes: qHTS cell viability counter screen (AID 1963580). Further: nearly all actives have a fitted effect of over 45% in size. The procedure, abridged: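 HCT-116 p53RE-bla, 4,000 cells/well, 5 h pre-incubation; cpd + rat liver microsomes 0.5 mg/mL + NADPH 0.5 mg/mL (final); 16 h, 37 C; CellTiter-Glo, 30 min RT; luminescence.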
Assay [10] is described as follows: p53 small molecule agonists, cell-based qHTS assay: qHTS cell viability counter screen (AID 1963581). Further: nearly all actives have a fitted effect of over 45% in size. The procedure, abridged: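 p53RE-bla HCT-116 cells were exposed to compounds for 16 h at 37 C; after the beta-lactamase FRET read in the same wells, CellTiter-Glo was added and luminescence (intracellular ATP) read after 30 min at room temperature.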
Assay [11] can be described thus: p53 small molecule agonists, cell-based qHTS assay (AID 1963582; active means well fitted activation curve with a large enough effect in the signal ratio in the repeat runs, not every such curve was filed as active; the % refers to the signal ratio). The procedure, abridged:
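p53RE-bla beta-lactamase reporter cells rested 5 h at 37 C/5% CO2, then received compounds in DMSO by pin transfer and were incubated 16 h at 37 C. LiveBLAzer B/G FRET substrate was loaded for 2 h at room temperature before fluorescence reading.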

The target in assay [12] is 5-hydroxytryptamine receptor 2A (Homo sapiens) (UniProt P28223). Briefly: 5-hydroxytryptamine receptor 2A (HTR2A) small molecule antagonists, cell-based qHTS assay (AID 1963586). Further: nearly all actives have a fitted effect of over 45% in size. The procedure, abridged:
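Antagonist-mode intracellular calcium assay: DOI (4 nM) added after 5 min compound pre-incubation at room temperature to dye-loaded HTR2A-CHO cells. Fluorescence followed for 3 min, sampled every second.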

Assay [13] has the same target. Put plainly: 5-hydroxytryptamine receptor 2A (HTR2A) small molecule agonists, cell-based qHTS assay (AID 1963587). Further: nearly all actives have a fitted effect of over 30% in size. The procedure, abridged:
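Kinetic calcium-flux fluorescence (2 min, 1 sec intervals) after compound addition in agonist mode. HTR2A-CHO cells were cultured 18 h, then dye-loaded 1 h at 37 C.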

In assay [14] the target is Muscarinic acetylcholine receptor M1 (Homo sapiens) (UniProt P11229). Put plainly: Cholinergic receptor muscarinic 1 (CHRM1) small molecule antagonists, cell-based qHTS assay (AID 1963588). Further: nearly all actives have a fitted effect of over 40% in size. Further: potency means the concentration at half of the fitted maximal effect. The procedure, abridged:
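CHRM1-CHO calcium-flux assay, antagonist mode. Cells were seeded 18 h, dye-loaded 1 h at 37 C and given compound for 5 min at RT, then acetylcholine was added at 50nM. FDSS fluorescence was read 3 min; 15 concentrations, three runs.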

Assay [15] shares this target. Put plainly: Cholinergic receptor muscarinic 1 (CHRM1) small molecule agonists, cell-based qHTS assay (AID 1963589). Further: nearly all actives have a fitted effect of over 35% in size. The procedure, abridged:
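CHO cells stably expressing human CHRM1, seeded 18 h at 37 C/5% CO2, dye-loaded 1 h at 37 C, then given compound in agonist mode; intracellular calcium fluorescence read kinetically at 1 s intervals. Fifteen concentrations, three independent runs.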

Assay [16] in a line: cAMP Responsive Elements (CRE) small molecule agonists, cell-based qHTS assay (AID 1963590). An outline of the steps:
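CRE-bla HEK 293T cells in DMEM with 10% dialyzed FBS, NEAA, pyruvate and 25 mM HEPES were plated 18 h at 37 C/5% CO2, then exposed to compounds in DMSO for 3 h before LiveBLAzer B/G FRET substrate addition.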

Assay [17] has as its target Beta-2 adrenergic receptor (Homo sapiens) (UniProt P07550). Briefly: Adrenergic beta2 receptor (ADRB2) small molecule antagonists, cell-based qHTS assay (AID 1963592). Further: series mostly up to about 92 µM; nearly all actives have a fitted effect of over 50% in size. An outline of the steps: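 Cells (CHO, stable ADRB2 overexpression) incubated 18-20hr at 37C; compounds added from DMSO; agonist mix (1nM isoproterenol, 100uM IBMX, 25uM Ro-20-1724) added; 0.5hr RT; d2-cAMP and anti-cAMP-cryptate added; 1hr RT; 665/615 nm read.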

The target of assay [18] is D(2) dopamine receptor (Homo sapiens) (UniProt P14416). Briefly: Dopamine D2 receptor (DRD2) small molecule agonists, cell-based qHTS assay (AID 1963594). Further: nearly all actives have a fitted effect of over 35% in size. The procedure, abridged:
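cAMP accumulation in DRD2-HEK293 cells measured by HTRF after 1 h detection; compounds added 10 min before NKH477 (200nM […]) forskolin-analogue stimulation, 30 min at room temperature, with Ro20-1724 present at 0.1 mM final.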

For assay [19] the target is unchanged. Briefly: Dopamine D2 receptor (DRD2) small molecule antagonists, cell-based qHTS assay (AID 1963595; active means well fitted inhibition curve with a large enough effect in the signal ratio in the repeat runs, with a control signal flat; the % refers to the signal ratio). An outline of the steps: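 HEK293 cells stably expressing DRD2 were preincubated with 0.1 mM Ro20-1724, then with compound for 10 min at room temperature. Cells were stimulated with 200 nM NKH477 plus 12 nM quinpirole for 30 min, and cAMP was read by HTRF.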

Assay [20] is described as follows: cAMP Responsive Elements (CRE) small molecule antagonists, cell-based qHTS assay (AID 1963591; active means well fitted inhibition curve with a large enough effect in the signal ratio in the repeat runs, not every such curve was filed as active; the % refers to the signal ratio). An outline of the steps:
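CRE-bla HEK293T cells were plated 18 h at 37 °C/5% CO2, pinned with compound in DMSO, then stimulated with NKH477 at 0.25 uM final for 3 h. LiveBLAzer B/G FRET substrate was added and plates incubated 2 h at room temperature.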

Inconclusive results are not listed. Calls of active or inactive are those of the source. Unless noted, the call rests on the fitted dose curve.

KiSS-1 receptor (Homo sapiens), sequence (Q969F8 whole entry, looked up): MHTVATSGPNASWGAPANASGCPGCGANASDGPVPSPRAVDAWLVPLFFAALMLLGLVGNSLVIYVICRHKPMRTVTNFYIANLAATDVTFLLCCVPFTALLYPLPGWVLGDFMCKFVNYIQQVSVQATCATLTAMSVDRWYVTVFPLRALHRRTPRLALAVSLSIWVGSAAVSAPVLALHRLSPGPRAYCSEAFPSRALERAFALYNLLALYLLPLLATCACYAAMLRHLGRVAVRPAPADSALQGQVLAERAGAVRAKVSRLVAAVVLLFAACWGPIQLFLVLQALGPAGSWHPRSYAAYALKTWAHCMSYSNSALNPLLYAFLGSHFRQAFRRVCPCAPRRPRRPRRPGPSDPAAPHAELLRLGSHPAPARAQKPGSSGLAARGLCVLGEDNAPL
Beta-2 adrenergic receptor (Homo sapiens), sequence (P07550 whole entry, looked up): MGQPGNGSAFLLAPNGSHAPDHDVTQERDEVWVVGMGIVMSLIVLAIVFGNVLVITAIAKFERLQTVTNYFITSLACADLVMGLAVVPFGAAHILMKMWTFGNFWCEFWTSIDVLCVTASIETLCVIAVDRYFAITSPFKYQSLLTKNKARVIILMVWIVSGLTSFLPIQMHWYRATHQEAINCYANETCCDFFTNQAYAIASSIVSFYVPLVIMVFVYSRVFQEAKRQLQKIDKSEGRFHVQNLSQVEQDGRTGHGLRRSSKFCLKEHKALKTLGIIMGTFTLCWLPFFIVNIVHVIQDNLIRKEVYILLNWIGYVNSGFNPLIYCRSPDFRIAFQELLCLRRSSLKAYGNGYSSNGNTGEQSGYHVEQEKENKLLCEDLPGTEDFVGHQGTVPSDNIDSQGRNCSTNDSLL
5-hydroxytryptamine receptor 2A (Homo sapiens), sequence (P28223 whole entry, looked up): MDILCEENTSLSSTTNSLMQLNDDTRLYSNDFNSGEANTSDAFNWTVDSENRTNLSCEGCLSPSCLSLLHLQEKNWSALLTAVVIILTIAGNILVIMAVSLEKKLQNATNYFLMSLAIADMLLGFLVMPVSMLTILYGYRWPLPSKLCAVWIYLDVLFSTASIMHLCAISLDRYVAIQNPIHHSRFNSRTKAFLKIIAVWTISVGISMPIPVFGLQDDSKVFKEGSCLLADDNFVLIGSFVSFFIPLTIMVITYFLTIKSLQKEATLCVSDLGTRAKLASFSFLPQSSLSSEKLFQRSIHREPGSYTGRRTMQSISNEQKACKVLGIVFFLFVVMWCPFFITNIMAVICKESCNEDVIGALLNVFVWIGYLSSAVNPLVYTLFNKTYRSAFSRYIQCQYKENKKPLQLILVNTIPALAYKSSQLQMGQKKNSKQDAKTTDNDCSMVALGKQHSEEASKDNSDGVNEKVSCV
Muscarinic acetylcholine receptor M1 (Homo sapiens), sequence (P11229 whole entry, looked up): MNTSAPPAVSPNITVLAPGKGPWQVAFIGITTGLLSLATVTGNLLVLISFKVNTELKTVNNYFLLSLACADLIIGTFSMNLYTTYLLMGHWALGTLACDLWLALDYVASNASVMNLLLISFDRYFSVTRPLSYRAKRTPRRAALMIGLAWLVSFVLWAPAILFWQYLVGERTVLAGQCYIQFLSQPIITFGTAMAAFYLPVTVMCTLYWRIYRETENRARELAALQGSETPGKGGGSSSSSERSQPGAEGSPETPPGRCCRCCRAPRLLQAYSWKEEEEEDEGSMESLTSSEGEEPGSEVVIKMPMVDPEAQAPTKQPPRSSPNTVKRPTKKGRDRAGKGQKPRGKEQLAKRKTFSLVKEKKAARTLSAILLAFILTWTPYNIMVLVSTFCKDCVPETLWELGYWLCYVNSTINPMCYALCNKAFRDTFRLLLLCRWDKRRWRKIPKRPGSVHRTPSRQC
Gonadotropin-releasing hormone receptor (Homo sapiens), sequence (P30968 whole entry, looked up): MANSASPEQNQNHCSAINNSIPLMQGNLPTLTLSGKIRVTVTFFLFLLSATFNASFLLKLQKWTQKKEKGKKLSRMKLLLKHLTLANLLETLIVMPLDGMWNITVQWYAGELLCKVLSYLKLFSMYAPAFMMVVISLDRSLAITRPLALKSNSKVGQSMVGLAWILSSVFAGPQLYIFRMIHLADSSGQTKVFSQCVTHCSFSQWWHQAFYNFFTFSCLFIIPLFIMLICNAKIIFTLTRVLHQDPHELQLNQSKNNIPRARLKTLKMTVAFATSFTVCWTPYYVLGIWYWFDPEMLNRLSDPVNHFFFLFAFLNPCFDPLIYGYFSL
D(2) dopamine receptor (Homo sapiens), sequence (P14416 whole entry, looked up): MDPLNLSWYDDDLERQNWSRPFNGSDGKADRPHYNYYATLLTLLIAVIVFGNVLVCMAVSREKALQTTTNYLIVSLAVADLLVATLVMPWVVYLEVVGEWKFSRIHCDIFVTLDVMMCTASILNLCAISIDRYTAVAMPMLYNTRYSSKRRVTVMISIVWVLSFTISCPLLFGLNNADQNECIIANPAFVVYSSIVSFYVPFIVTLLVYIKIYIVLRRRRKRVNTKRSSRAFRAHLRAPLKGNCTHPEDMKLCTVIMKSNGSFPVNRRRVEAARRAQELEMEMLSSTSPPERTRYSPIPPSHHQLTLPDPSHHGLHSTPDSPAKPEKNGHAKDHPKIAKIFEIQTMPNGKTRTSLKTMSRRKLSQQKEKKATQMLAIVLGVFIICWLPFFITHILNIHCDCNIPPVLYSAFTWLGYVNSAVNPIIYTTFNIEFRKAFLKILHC

On to `CCC1(C)NC(=O)NC1=O` (configuration not stated), for which the Potency result in [1], in assay [2], in assay [3], in assay [6], in assay [7] and in [8] was “inactive” each time. Besides, the Potency result in assay [9], in [10], in [11], in assay [12], in assay [13] and in [14] was “inactive” throughout. The Potency entry in [15], in [16], in assay [17], in [18] and in assay [19] was “inactive” throughout. In addition, the outcome in [4] and in assay [5] was inactive.
For `CC(=O)N/N=C/c1ccc([N+](=O)[O-])o1`, the Potency entry in [1], in assay [3], in assay [6], in assay [7], in assay [8] and in [9] was “inactive” each time. Further, the Potency entry in [10], in [11], in assay [12], in assay [13], in [15] and in assay [16] was “inactive” throughout. Moreover, the Potency entry in assay [18] and in [19] was “inactive” each time. For the same compound, the Potency in [2] is 33500 nM (active); in [14], 32.6 nM (active). Besides, the outcome in [4] and in assay [5] was inactive.
As to `CC(C)SCc1ccco1`, the Potency result in assay [1], in assay [2], in assay [3], in assay [6], in [7] and in assay [8] was “inactive” in each case. In addition, the Potency entry in [9], in assay [10], in assay [11], in [12], in assay [13] and in assay [14] was “inactive” throughout. Moreover, the Potency result in assay [15], in assay [16], in [17], in [18] and in [19] was “inactive” in each case. The result in assay [4] and in [5] was inactive.
Regarding `O=C(Nc1ccccc1)Nc1ccccc1`, the Potency result in assay [1], in [2], in [3], in [6], in assay [7] and in [8] was “inactive” throughout. In addition, the Potency entry in assay [9], in assay [10], in assay [11], in assay [12], in [13] and in [14] was “inactive” throughout. The Potency result in [15], in assay [16], in [18] and in [19] was “inactive” each time. In addition, the result in assay [4] and in assay [5] was inactive.
For the compound `O=C1c2ccccc2C(=O)N1CCl`, the Potency entry in assay [1], in assay [2], in assay [3], in assay [6], in [7] and in assay [8] was “inactive” each time. Also, the Potency entry in assay [9], in assay [10], in [11], in assay [12], in assay [13] and in [14] was “inactive” in each case. The Potency result in [15], in assay [16], in assay [17], in assay [18] and in assay [19] was “inactive” throughout. For the same compound, the outcome in assay [4] and in assay [5] was inactive.
On to `CC1=C2[C@@H]([C@H](C)CC[C@H]2/C=C(\C)C(=O)O)[C@H](O)C1`, for which the Potency result in [1], in assay [2], in assay [3], in assay [6], in assay [7] and in assay [8] was “inactive” in each case. Also, the Potency entry in [9], in assay [10], in [11], in assay [12], in assay [13] and in [15] was “inactive” each time. Also, the Potency entry in assay [20], in assay [17], in assay [18] and in assay [19] was “inactive” each time. Further, the result in assay [4] and in [5] was inactive. In addition, the Potency in assay [14] is 2.6 nM (active).
